Activity calls are given as the source filed them. How the source made its calls: active means hit-call score of the fitted dose curve at least 0.9, where 1 is the maximum; inactive means score below 0.9.
Legend:
[1] = ATG_CRE_CIS: Attagene CIS-FACTORIAL HepG2 Assay for human cAMP Responsive Element (CRE) binding protein 3 (AID 2282926); details: HepG2 CRE cis-reporter, Attagene multiplexed mRNA; actives raise or lower the signal
How it was run: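 We dosed HepG2 cells bearing multiple cis-promoter reporter units for 24 h and measured reporter mRNA by RT-PCR with capillary electrophoresis detection. Bidirectional concentration-response fitting used DMSO as negative control.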

[2] = biological target: CCAAT/enhancer-binding protein beta (Homo sapiens) (UniProt P17676); assay: ATG_C_EBP_CIS: Attagene CIS-FACTORIAL HepG2 Assay for human CCAAT/Enhancer Binding Protein (C/EBP) beta (AID 2282927); details: HepG2 Attagene cis-factorial transcription factor reporter; actives raise or lower the signal
Sequence of CCAAT/enhancer-binding protein beta (Homo sapiens) (P17676 whole entry, looked up): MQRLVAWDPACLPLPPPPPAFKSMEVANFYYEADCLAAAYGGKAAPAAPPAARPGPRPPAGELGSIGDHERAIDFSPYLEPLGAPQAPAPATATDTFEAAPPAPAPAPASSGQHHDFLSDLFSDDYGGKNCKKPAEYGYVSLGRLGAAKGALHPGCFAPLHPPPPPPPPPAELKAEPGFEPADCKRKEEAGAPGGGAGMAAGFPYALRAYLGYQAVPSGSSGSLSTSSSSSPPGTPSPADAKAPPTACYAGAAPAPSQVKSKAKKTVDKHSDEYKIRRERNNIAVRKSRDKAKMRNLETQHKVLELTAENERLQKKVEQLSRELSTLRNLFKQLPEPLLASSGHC
How it was run: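 RT-PCR/capillary electrophoresis fluorescence of reporter mRNA, 24 h post-dose, in HepG2 cells carrying transfected cis-promoter reporter units. Bidirectional curve fitting against DMSO baseline captures gain or loss of signal.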

[3] = ATG_CMV_CIS: Attagene CIS-FACTORIAL HepG2 Assay for human CMV (Internal Marker) (AID 2282928); details: HepG2 CMV promoter reporter, transcription factor profiling; actives raise or lower the signal;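 further: endpoint acts as a background internal control marker rather than a target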
How it was run: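 Endogenous transcription factor activity read in HepG2 via transfected cis-promoter reporter units. After 24 h dosing, reporter mRNA measured by RT-PCR/capillary electrophoresis; gain or loss of signal fit relative to DMSO.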

[4] = ATG_DR4_LXR_CIS: Attagene CIS-FACTORIAL HepG2 Assay for human Liver X Receptor (LXR), DR4 submotif (AID 2282929); details: HepG2 Attagene DR4 cis-reporter, mRNA transcription; actives raise or lower the signal
How it was run: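 HepG2 cells transiently transfected with cis-promoter-driven multiplexed reporter units (DR4 element) were dosed for 24 h. Reporter mRNA was quantified by RT-PCR, fluorescent primer extension, HpaI digestion and capillary electrophoresis; bidirectional fitting versus DMSO baseline.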

[5] = biological target: Aryl hydrocarbon receptor (Homo sapiens) (UniProt P35869); assay: ATG_Ahr_CIS: Attagene CIS-FACTORIAL HepG2 Assay for human Aryl Hydrocarbon Receptor (Ahr) (AID 2282930); details: HepG2 AhR cis-factorial reporter transcription; actives raise or lower the signal
Sequence of Aryl hydrocarbon receptor (Homo sapiens) (P35869 whole entry, looked up): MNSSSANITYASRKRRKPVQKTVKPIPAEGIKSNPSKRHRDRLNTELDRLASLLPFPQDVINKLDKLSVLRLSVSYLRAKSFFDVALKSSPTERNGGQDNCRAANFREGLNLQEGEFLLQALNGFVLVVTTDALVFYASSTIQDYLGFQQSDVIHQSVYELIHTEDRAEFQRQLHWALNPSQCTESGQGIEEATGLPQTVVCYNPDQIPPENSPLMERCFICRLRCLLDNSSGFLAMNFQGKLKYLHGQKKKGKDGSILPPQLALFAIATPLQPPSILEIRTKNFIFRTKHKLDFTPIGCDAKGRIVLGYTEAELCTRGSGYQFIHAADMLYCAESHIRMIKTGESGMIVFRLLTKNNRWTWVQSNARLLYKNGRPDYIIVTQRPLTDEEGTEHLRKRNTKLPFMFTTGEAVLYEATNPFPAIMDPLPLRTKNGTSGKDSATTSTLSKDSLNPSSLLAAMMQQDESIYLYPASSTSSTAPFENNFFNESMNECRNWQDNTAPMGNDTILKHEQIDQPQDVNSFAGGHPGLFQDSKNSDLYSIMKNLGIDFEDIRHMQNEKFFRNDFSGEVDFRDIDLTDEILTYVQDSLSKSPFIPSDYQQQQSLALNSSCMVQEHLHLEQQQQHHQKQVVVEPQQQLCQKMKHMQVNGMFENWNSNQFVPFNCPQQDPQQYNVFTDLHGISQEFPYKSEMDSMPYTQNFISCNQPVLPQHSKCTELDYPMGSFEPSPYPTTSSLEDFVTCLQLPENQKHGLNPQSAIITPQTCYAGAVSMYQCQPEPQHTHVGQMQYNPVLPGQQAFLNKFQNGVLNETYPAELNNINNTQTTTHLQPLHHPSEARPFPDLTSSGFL
How it was run: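 HepG2 cells transiently transfected with cis-element-driven multiplexed reporter transcription units; endogenous transcription factor activity measured as reporter mRNA 24 h after dosing. RT-PCR, 6-FAM labelling, HpaI digestion, capillary electrophoresis; bidirectional fitting versus DMSO baseline.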

[6] = ATG_AP_1_CIS: Attagene CIS-FACTORIAL HepG2 Assay for human Activator Protein 1 (AP-1) (AID 2282931); details: HepG2 Attagene cis-factorial AP-1 reporter mRNA; actives raise or lower the signal
How it was run: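 HepG2 cells transiently transfected with cis-element-driven multiplex reporter units; 24 h compound exposure. Reporter mRNA quantified by RT-PCR, FAM-labelled fragments resolved by capillary electrophoresis; bidirectional fit versus DMSO baseline.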

[7] = ATG_AP_2_CIS: Attagene CIS-FACTORIAL HepG2 Assay for human Activator Protein 2 (AP-2) (AID 2282932); details: HepG2 AP-2 cis-reporter, Attagene transcription factor profiling; actives raise or lower the signal
How it was run: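 HepG2 cells were transiently transfected with multiple cis-promoter reporter transcription units and dosed for 24 h. Reporter mRNA was measured by RT-PCR with capillary electrophoresis fluorescence; bidirectional fits relative to DMSO baseline.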

[8] = ATG_BRE_CIS: Attagene CIS-FACTORIAL HepG2 Assay for human Bone Morphogenetic Protein (BMP) Response Element (BRE) (AID 2282933); details: HepG2 BMP response element reporter, Attagene transcription factor profiling; actives raise or lower the signal
How it was run: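 Endogenous transcription factor activity at a BMP response element was monitored in transfected HepG2 cells 24 h after dosing. Fluorescent RT-PCR products were resolved by capillary electrophoresis, and activity was fitted in both directions versus DMSO.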

[9] = biological target: Retinoic acid receptor alpha (Homo sapiens) (UniProt P10276); assay: ATG_DR5_RAR_CIS: Attagene CIS-FACTORIAL HepG2 Assay for human Retinoic Acid Receptor Alpha (RARE), DR5 submotif (AID 2282934); details: HepG2 Attagene cis-factorial RARE DR5 reporter, mRNA; actives raise or lower the signal
Sequence of Retinoic acid receptor alpha (Homo sapiens) (P10276 whole entry, looked up): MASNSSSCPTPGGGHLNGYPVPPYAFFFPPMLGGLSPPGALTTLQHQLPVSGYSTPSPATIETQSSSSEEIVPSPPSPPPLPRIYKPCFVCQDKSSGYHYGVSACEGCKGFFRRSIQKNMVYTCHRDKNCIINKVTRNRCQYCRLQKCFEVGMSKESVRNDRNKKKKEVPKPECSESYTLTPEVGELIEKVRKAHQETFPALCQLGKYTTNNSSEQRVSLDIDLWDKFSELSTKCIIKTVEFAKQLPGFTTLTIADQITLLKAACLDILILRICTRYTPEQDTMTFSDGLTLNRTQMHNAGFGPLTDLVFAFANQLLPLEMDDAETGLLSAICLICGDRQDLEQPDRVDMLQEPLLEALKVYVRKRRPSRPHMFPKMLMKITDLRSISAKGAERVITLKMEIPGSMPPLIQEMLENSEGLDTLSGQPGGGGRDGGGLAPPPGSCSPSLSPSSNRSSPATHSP
How it was run: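 HepG2 cells transiently transfected with multiplexed reporter units under cis (DR5 RARE) promoters, so endogenous transcription factor activity is measured. After 24 h compound exposure, reporter mRNA is quantified by RT-PCR with fluorescent labelling and capillary electrophoresis; bidirectional fitting versus DMSO.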

[10] = biological target: Transcription factor E2F1 (Homo sapiens) (UniProt Q01094); assay: ATG_E2F_CIS: Attagene CIS-FACTORIAL HepG2 Assay for human E2F Transcription Factor 1 (AID 2282935); details: HepG2 Attagene cis-reporter, E2F reporter RNA transcripts; actives raise or lower the signal
Sequence of Transcription factor E2F1 (Homo sapiens) (Q01094 whole entry, looked up): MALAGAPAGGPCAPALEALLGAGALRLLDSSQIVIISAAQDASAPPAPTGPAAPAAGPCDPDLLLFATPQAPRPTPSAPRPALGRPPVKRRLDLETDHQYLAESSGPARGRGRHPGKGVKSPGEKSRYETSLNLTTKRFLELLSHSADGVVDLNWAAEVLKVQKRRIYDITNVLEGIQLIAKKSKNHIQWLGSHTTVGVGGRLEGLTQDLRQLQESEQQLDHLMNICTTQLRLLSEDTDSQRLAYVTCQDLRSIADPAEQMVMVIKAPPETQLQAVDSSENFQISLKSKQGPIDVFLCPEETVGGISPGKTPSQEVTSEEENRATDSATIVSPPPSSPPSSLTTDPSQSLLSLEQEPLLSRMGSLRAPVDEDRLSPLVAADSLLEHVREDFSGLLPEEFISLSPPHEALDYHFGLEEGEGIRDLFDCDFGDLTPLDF
How it was run: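 HepG2 cells transiently transfected with multiplexed cis-element reporter units, dosed for 24 h. Reporter mRNA measured by RT-PCR, 6-FAM primer-extension labeling, HpaI digestion and capillary electrophoresis; bidirectional fit versus DMSO baseline.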

[11] = ATG_E_Box_CIS: Attagene CIS-FACTORIAL HepG2 Assay for human Enhancer Box (E-box) (AID 2282936); details: HepG2 E-box cis-reporter transcription, actives raise or lower the signal
How it was run: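 HepG2 cells transiently transfected with multiplexed cis-element reporter units sensing endogenous transcription factor activity; 24 h compound exposure. Reporter mRNA measured by RT-PCR, 6-FAM primer extension, HpaI digestion and capillary electrophoresis; bidirectional fit versus DMSO.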

[12] = ATG_M_61_CIS: Attagene CIS-FACTORIAL HepG2 Assay for M61 Transcription Factor (Internal Marker) (AID 2282937); details: HepG2 Attagene CIS-FACTORIAL M61 internal marker reporter; actives raise or lower the signal
How it was run: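 HepG2 cells transiently transfected with cis-element-driven multiple reporter transcription units, dosed for 24 h. Reporter mRNA measured by RT-PCR, 6-FAM primer-extension labelling, HpaI digestion and capillary electrophoresis; bidirectional fit versus DMSO baseline.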

[13] = ATG_EGR_CIS: Attagene CIS-FACTORIAL HepG2 Assay for human Early Growth Response 1 (EGR1) (AID 2282938); details: HepG2 Attagene CIS-FACTORIAL EGR reporter mRNA; actives raise or lower the signal
How it was run: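 HepG2 cells transiently transfected with cis-promoter-driven multiplexed reporter transcription units; reporter mRNA measured 24 h after compound dosing by RT-PCR, 6-FAM primer extension, HpaI digestion and capillary electrophoresis. Bidirectional fit versus DMSO baseline.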

[14] = ATG_ERE_CIS: Attagene CIS-FACTORIAL HepG2 Assay for Estrogen Response Element (ERE) (AID 2282940); details: HepG2 ERE cis-reporter, Attagene RNA transcript; actives raise or lower the signal
How it was run: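 Cells used were human hepatoma HepG2, transfected with multiple reporter transcription units under cis-regulatory promoters. Reporter mRNA, read 24 h post-dosing via fluorescent RT-PCR products on capillary electrophoresis, was fitted bidirectionally relative to DMSO.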

[15] = ATG_Ets_CIS: Attagene CIS-FACTORIAL HepG2 Assay for human Erythroblast Transformation Specific (ETS) (AID 2282941); details: HepG2 ETS cis-reporter transcription, actives raise or lower the signal
How it was run: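 Steps: transfect HepG2 with multiple reporter units; treat compound 24 h; isolate RNA, DNase-treat, reverse-transcribe; PCR-amplify, label with 6-FAM, digest with HpaI; separate by capillary electrophoresis. Activity fitted both directions versus DMSO.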

[16] = biological target: Hepatocyte nuclear factor 3-beta (Homo sapiens) (UniProt Q9Y261); assay: ATG_FoxA2_CIS: Attagene CIS-FACTORIAL HepG2 Assay for human Forkhead box A2 (FOXA2) (AID 2282942); details: HepG2 cis-reporter transcription factor activity, 24 h; actives raise or lower the signal
Sequence of Hepatocyte nuclear factor 3-beta (Homo sapiens) (Q9Y261 whole entry, looked up): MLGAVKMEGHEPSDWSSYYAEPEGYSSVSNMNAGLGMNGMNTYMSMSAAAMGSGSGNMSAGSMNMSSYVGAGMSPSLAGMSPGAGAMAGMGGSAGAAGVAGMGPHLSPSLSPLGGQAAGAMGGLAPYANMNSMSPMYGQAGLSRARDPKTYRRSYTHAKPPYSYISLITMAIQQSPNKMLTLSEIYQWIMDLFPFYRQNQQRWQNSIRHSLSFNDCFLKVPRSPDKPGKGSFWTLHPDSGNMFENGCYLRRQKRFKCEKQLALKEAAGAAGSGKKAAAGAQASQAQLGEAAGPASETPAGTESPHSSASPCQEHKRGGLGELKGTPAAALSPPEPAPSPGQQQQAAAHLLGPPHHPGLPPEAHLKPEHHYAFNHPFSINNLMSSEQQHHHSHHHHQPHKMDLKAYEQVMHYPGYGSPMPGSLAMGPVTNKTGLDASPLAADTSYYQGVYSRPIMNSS
How it was run: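 HepG2 cells transiently transfected with multiple cis-regulated reporter transcription units, dosed for 24 h. Reporter mRNA measured by RT-PCR, 6-FAM labelling, HpaI digestion and capillary electrophoresis; bidirectional fitting against DMSO baseline.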

[17] = ATG_FoxO_CIS: Attagene CIS-FACTORIAL HepG2 Assay for human Forkhead box O (FoxO) (AID 2282943); details: HepG2 Attagene cis-reporter, FoxO element, mRNA; actives raise or lower the signal
How it was run: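 HepG2 cells transiently transfected with cis-promoter-driven multiple reporter transcription units; 24 h after chemical dosing, reporter mRNA quantified by RT-PCR, fluorescent primer extension, HpaI digestion and capillary electrophoresis. Bidirectional fitting versus DMSO baseline.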

[18] = ATG_GATA_CIS: Attagene CIS-FACTORIAL HepG2 Assay for human GATA Binding Protein (AID 2282944); details: HepG2 GATA cis-element reporter, Attagene multiplex mRNA; actives raise or lower the signal
How it was run: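 Endogenous transcription factor activity was captured through cis-promoter-driven reporters in transfected HepG2 cells. After 24 h exposure, reporter transcripts were quantified by RT-PCR with fluorescent capillary electrophoresis, and responses fitted both directions against DMSO.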

[19] = ATG_GLI_CIS: Attagene CIS-FACTORIAL HepG2 Assay for human Zinc Finger Protein GLI1 (AID 2282945); details: HepG2, Attagene cis-factorial reporter mRNA, GLI element; actives raise or lower the signal
How it was run: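 HepG2 cells transiently transfected with cis-promoter multiplexed reporter units report endogenous transcription factor activity. After 24 h chemical exposure, reporter mRNA was quantified by RT-PCR, 6-FAM labelling, HpaI digestion and capillary electrophoresis, with bidirectional fitting against DMSO.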

[20] = ATG_M_19_CIS: Attagene CIS-FACTORIAL HepG2 Assay for M19 Transcription Factor (Internal Marker) (AID 2282939); details: HepG2 Attagene CIS-FACTORIAL M19 internal marker reporter; actives raise or lower the signal
How it was run: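 Background-control endpoint from a multiplexed HepG2 reporter panel. Cells carrying cis-regulated reporter constructs are treated 24 h, then reporter transcripts are amplified, fluorescently labelled and sized by capillary electrophoresis. DMSO defines baseline.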

Measured: AC50

OC[C@H]1O[C@@H](Oc2ccc(O)cc2)[C@H](O)[C@@H](O)[C@@H]1O
not listed: [20]
inactive: all other assays above

CCOC(=O)CN
not listed: [10] | [14] | [20]
inactive: all other assays above

Cc1ccc2c(c1)C(=O)OC2=O
not listed: [14] | [20]
inactive: all other assays above

C=CC(=O)OCCCC
not listed: [14] | [15] | [20]
inactive: all other assays above

CS(=O)(=O)OCCCCOS(C)(=O)=O
active: [5] 63.6 µM
not listed: [9]
inactive: all other assays above

COc1ccc(N=Nc2cc(C)c(N=Nc3ccc(S(=O)(=O)O)cc3)cc2OC)cc1
active: [1] 19.8 µM | [2] 42.9 µM | [4] 74.3 µM | [5] 4.25 µM | [11] 100 µM | [15] 166 µM
not listed: [10] | [14] | [18]
inactive: all other assays above

CC1(C)COCN1
not listed: [10] | [14]
inactive: all other assays above

CCCCC1(COC(=O)CCC(=O)O)C(=O)N(c2ccccc2)N(c2ccccc2)C1=O
not listed: [20]
inactive: all other assays above

O=C(O)c1cc(C(=O)O)cc([N+](=O)[O-])c1
not listed: [14] | [20]
inactive: all other assays above

O=[N+]([O-])c1cccc(Cl)c1
not listed: [10]
inactive: all other assays above

C=C(C#N)C(=O)OCC
active: [2] 154 µM | [4] 158 µM
not listed: [14] | [15] | [18]
inactive: all other assays above

COc1ccc(CCN2CCC(Nc3nc4ccccc4n3Cc3ccc(F)cc3)CC2)cc1
not listed: [14] | [16] | [20]
inactive: all other assays above

ON=C1CCCCC1
not listed: [10] | [14]
inactive: all other assays above

CCC(C)=O
not listed: [14] | [20]
inactive: all other assays above

CCC1CCCCC1
not listed: [10] | [14] | [20]
inactive: all other assays above
